Potency data for eight molecules are collected here from PubChem BioAssay (Tox21).

A number with no mark means an inactive call. Inconclusive results are not listed. Active and inactive are the calls of the source. Unless noted, calls follow the shape of the full dose curve.

Test [1] in a line: Nuclear factor erythroid 2-related factor 2/antioxidant responsive element (Nrf2/ARE) small molecule agonists: luciferase reporter gene qHTS assay in human keratinocytes (AID 1919969). Also: nearly all actives have a fitted effect of over 35% in size. Also: potency is read from the fitted curve at half-maximal effect.
Test [2] concerns the target Gonadotropin-releasing hormone receptor (Homo sapiens) (UniProt P30968). Briefly: Human gonadotropin-releasing hormone receptor (GnRHR) small molecule agonists, calcium flux assay in GnRHR-HEK293 cells (AID 1920063). Also: nearly all actives have a fitted effect of over 35% in size. In outline: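 We seeded human GnRHR-expressing HEK293 cells for 18 hours, loaded them with calcium dye for an hour at 37 C, added test compounds, and recorded fluorescence intensity kinetically for three minutes.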

Test [3] has as its target KiSS-1 receptor (Homo sapiens) (UniProt Q969F8). The test can be described thus: Human kisspeptin (KISS1R) small molecule agonists, calcium flux assay in KISS1R-HEK293 cells (AID 1920064; active = well fitted activation curve with a large enough effect in the repeat runs). An outline of the steps: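 Kinetic calcium assay, 1 s sampling over 3 min at Ex/Em 480/540, in HEK293 cells engineered with human KISS1R; compounds delivered in DMSO after 1 h dye loading.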

Test [4] can be described thus: G protein-coupled receptor (GPCR) small molecule agonists, calcium flux assay: HEK293 wild type cell line counter screen (AID 1920065). An outline of the steps:
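Calcium-sensitive dye, loaded 1 h at 37 C into cells cultured 18 h, reports compound-evoked calcium release as fluorescence (Ex/Em 480/540), measured over 3 min. Agonist mode; 15-point titrations, triplicate.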

The nature of test [5]: p53 small molecule agonists, cell-based qHTS assay with human liver microsomes (AID 1963577). An outline of the steps:
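Cells carrying a p53-responsive bla reporter were rested 5 h (37 C, 5% CO2) before compound transfer. Human liver microsomes plus NADPH, 0.5 mg/mL final apiece, supplied metabolism during the 16 h 37 C exposure.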

The nature of test [6]: p53 small molecule agonists, cell-based qHTS assay with rat liver microsomes (AID 1963578). An outline of the steps: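 Fluorescence from a beta-lactamase reporter under a p53 response element was measured after cells had been incubated 16 h at 37 C with test compound and rat liver microsomes plus NADPH (0.5 mg/mL final each).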
Test [7] in a line: p53 small molecule agonists, cell-based qHTS assay with human liver microsomes: qHTS cell viability counter screen (AID 1963579). Also: nearly all actives have a fitted effect of over 45% in size. An outline of the steps: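 Seed p53RE-bla cells at 4,000 per well; incubate 5 h at 37 C; add compound, human liver microsomes and NADPH; incubate 16 h at 37 C; add CellTiter-Glo; after 30 min at room temperature, read luminescence.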
The nature of test [8]: p53 small molecule agonists, cell-based qHTS assay with rat liver microsomes: qHTS cell viability counter screen (AID 1963580). Also: nearly all actives have a fitted effect of over 45% in size. In outline: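 In HCT-116 cells carrying a p53 response element-bla reporter, compounds were metabolically activated in situ by rat liver microsomes with NADPH over 16 h. Cell ATP content then served as the cytotoxicity measure.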
A short description of test [9]: p53 small molecule agonists, cell-based qHTS assay: qHTS cell viability counter screen (AID 1963581). Also: nearly all actives have a fitted effect of over 45% in size. An outline of the steps:
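Following 5 h attachment, HCT-116 p53RE-bla cells took up compound for 16 h at 37 C; the reporter was read with B/G FRET substrate (2 h RT), and viability then via CellTiter-Glo ATP luminescence.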

Test [10] addresses 5-hydroxytryptamine receptor 2A (Homo sapiens) (UniProt P28223). The test can be described thus: 5-hydroxytryptamine receptor 2A (HTR2A) small molecule antagonists, cell-based qHTS assay (AID 1963586). Also: nearly all actives have a fitted effect of over 45% in size. Also: potency is read from the fitted curve at half-maximal effect. An outline of the steps:
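Antagonist-mode intracellular calcium assay: DOI (4 nM) added after 5 min compound pre-incubation at room temperature to dye-loaded HTR2A-CHO cells. Fluorescence followed for 3 min, sampled every second.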

In test [11] the target is Muscarinic acetylcholine receptor M1 (Homo sapiens) (UniProt P11229). The test can be described thus: Cholinergic receptor muscarinic 1 (CHRM1) small molecule antagonists, cell-based qHTS assay (AID 1963588). Also: nearly all actives have a fitted effect of over 40% in size. Also: potency is read from the fitted curve at half-maximal effect. An outline of the steps: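 CHRM1-CHO calcium-flux assay, antagonist mode. Cells were seeded 18 h, dye-loaded 1 h at 37 C and given compound for 5 min at RT, then acetylcholine was added at 50nM. FDSS fluorescence was read 3 min; 15 concentrations, three runs.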
Muscarinic acetylcholine receptor M1 (Homo sapiens), sequence (P11229 whole entry, looked up): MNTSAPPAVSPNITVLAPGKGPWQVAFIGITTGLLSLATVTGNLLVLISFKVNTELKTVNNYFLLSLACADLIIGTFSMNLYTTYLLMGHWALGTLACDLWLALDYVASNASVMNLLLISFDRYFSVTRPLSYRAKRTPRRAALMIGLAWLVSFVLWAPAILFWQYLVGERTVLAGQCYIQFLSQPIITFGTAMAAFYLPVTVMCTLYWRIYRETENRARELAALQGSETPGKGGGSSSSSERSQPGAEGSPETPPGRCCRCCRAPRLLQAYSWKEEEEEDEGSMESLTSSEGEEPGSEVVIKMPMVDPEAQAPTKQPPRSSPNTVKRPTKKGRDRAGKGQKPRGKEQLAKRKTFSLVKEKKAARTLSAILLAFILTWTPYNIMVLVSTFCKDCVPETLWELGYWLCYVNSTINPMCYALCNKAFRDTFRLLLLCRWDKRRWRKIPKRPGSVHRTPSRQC

The target is the same in test [12]. Briefly: Cholinergic receptor muscarinic 1 (CHRM1) small molecule agonists, cell-based qHTS assay (AID 1963589). Also: nearly all actives have a fitted effect of over 35% in size. In outline: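 Measures agonist-induced intracellular calcium rise. Stable human CHRM1 CHO line, 1 h dye load at 37 C, compounds from DMSO, kinetic fluorescence read.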
The nature of test [13]: cAMP Responsive Elements (CRE) small molecule agonists, cell-based qHTS assay (AID 1963590). An outline of the steps:
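A CRE-responsive beta-lactamase reporter in HEK 293T cells was used. Treatment ran 3 h at 37 C; detection used LiveBLAzer B/G FRET substrate for 2 h at room temperature.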

In test [14] the target is Beta-2 adrenergic receptor (Homo sapiens) (UniProt P07550). The test can be described thus: Adrenergic beta2 receptor (ADRB2) small molecule agonists, cell-based qHTS assay (AID 1963593).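 Also: CHO cells stably overexpressing human ADRB2.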 In outline:
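CHO cells stably over-expressing ADRB2 were plated overnight at 37C, then dosed with compounds plus a stimulation mix containing 100uM IBMX and 25uM Ro-20-1724 for 0.5hr at room temperature. cAMP was measured by HTRF competition, 1hr.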

For test [15], the target named is D(2) dopamine receptor (Homo sapiens) (UniProt P14416). Briefly: Dopamine D2 receptor (DRD2) small molecule agonists, cell-based qHTS assay (AID 1963594). Also: nearly all actives have a fitted effect of over 35% in size. In outline: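 HEK293 cells stably expressing DRD2 were cultured 24 h at 37 C, then given Ro20-1724 (0.1 mM final) and compounds for 10 min at room temperature. NKH477 (200nM) was then added for 30 min. cAMP was read by HTRF.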
D(2) dopamine receptor (Homo sapiens), sequence (P14416 whole entry, looked up): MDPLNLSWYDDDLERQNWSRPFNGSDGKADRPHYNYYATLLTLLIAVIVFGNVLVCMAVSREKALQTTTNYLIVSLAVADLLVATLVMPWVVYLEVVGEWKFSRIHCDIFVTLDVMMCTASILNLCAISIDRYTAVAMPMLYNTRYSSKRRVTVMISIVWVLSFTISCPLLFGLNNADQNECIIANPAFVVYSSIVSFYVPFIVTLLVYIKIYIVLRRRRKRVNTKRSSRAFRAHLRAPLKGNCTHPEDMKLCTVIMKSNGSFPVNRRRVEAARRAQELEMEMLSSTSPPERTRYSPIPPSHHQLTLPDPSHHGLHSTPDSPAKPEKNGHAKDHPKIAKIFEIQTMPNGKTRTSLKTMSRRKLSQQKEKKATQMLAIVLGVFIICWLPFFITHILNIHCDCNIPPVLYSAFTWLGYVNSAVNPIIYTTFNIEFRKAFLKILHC

Test [16] shares this target. Briefly: Dopamine D2 receptor (DRD2) small molecule antagonists, cell-based qHTS assay (AID 1963595; active = well fitted inhibition curve with a large enough effect in the signal ratio in the repeat runs, with a control signal flat; the % refers to the signal ratio). In outline:
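HTRF cAMP read-out at 665 and 620 nm emission (340 nm excitation). Antagonist mode: compounds were tested against 12 nM quinpirole in DRD2-HEK293 cells, with 200 nM NKH477 raising cAMP and 0.1 mM Ro20-1724 blocking its breakdown.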

Test [17] is described as follows: p53 small molecule agonists, cell-based qHTS assay (AID 1963582; active = well fitted activation curve with a large enough effect in the signal ratio in the repeat runs, not every such curve was filed as active; the % refers to the signal ratio). In outline: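 In this cell-based concentration-response screen, a p53 response element drives beta-lactamase; cells received DMSO-borne compounds after 5 h culture and were incubated a further 16 h before FRET substrate development.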
Test [18] deals with 5-hydroxytryptamine receptor 2A (Homo sapiens) (UniProt P28223). Briefly: 5-hydroxytryptamine receptor 2A (HTR2A) small molecule agonists, cell-based qHTS assay (AID 1963587). Also: nearly all actives have a fitted effect of over 30% in size. An outline of the steps: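 HTR2A-CHO cells, plated 18 h at 37 C/5% CO2, dye-loaded 1 h at 37 C; compounds in DMSO added by pin tool (agonist mode). Intracellular calcium flux read as kinetic fluorescence on FDSS over 2 min at 1 s intervals.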
5-hydroxytryptamine receptor 2A (Homo sapiens), sequence (P28223 whole entry, looked up): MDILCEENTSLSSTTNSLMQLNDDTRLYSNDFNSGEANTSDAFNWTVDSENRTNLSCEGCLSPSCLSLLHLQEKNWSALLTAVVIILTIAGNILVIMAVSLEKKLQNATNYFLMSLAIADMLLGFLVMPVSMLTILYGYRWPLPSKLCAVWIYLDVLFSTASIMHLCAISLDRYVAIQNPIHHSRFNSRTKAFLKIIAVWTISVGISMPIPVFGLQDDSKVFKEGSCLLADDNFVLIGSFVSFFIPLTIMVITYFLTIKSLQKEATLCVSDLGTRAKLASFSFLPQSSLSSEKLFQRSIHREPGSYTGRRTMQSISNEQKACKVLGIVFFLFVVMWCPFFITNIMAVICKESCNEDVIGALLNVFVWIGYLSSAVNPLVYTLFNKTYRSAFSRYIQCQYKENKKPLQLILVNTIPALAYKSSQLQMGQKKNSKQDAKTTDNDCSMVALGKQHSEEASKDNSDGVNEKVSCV

In test [19] the target is Beta-2 adrenergic receptor (Homo sapiens) (UniProt P07550). The test can be described thus: Adrenergic beta2 receptor (ADRB2) small molecule antagonists, cell-based qHTS assay (AID 1963592). Also: nearly all actives have a fitted effect of over 50% in size. Also: potency is read from the fitted curve at half-maximal effect. An outline of the steps: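 Cells (CHO, stable ADRB2 overexpression) incubated 18-20hr at 37C; compounds added from DMSO; agonist mix (1nM isoproterenol, 100uM IBMX, 25uM Ro-20-1724) added; 0.5hr RT; d2-cAMP and anti-cAMP-cryptate added; 1hr RT; 665/615 nm read.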
Beta-2 adrenergic receptor (Homo sapiens), sequence (P07550 whole entry, looked up): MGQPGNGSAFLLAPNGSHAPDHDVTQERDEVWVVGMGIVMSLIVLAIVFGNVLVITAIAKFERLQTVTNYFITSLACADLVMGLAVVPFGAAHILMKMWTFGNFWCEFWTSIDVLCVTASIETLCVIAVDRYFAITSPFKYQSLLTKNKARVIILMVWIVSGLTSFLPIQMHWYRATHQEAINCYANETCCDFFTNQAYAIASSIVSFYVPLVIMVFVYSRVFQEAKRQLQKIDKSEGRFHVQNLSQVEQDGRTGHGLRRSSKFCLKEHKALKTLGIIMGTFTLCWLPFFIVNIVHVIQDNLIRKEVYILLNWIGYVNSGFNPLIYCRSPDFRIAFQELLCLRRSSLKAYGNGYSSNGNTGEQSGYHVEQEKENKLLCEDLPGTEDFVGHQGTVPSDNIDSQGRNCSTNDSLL

Test [20] is described as follows: cAMP Responsive Elements (CRE) small molecule antagonists, cell-based qHTS assay (AID 1963591; active = well fitted inhibition curve with a large enough effect in the signal ratio in the repeat runs, not every such curve was filed as active; the % refers to the signal ratio). In outline:
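HEK293T cells carrying a CRE-driven beta-lactamase reporter receive compound and NKH477 (0.25 uM final) for 3 h. Fluorescence from LiveBLAzer B/G FRET substrate is read after 2 h at room temperature.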

Gonadotropin-releasing hormone receptor (Homo sapiens), sequence (P30968 whole entry, looked up): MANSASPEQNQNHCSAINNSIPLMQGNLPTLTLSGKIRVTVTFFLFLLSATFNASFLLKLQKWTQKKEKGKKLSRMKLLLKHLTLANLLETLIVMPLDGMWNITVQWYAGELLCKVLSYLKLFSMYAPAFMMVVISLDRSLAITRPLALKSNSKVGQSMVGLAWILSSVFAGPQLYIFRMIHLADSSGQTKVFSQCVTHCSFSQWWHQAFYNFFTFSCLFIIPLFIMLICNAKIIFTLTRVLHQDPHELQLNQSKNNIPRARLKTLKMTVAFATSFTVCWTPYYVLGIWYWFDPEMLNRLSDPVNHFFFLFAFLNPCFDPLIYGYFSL
KiSS-1 receptor (Homo sapiens), sequence (Q969F8 whole entry, looked up): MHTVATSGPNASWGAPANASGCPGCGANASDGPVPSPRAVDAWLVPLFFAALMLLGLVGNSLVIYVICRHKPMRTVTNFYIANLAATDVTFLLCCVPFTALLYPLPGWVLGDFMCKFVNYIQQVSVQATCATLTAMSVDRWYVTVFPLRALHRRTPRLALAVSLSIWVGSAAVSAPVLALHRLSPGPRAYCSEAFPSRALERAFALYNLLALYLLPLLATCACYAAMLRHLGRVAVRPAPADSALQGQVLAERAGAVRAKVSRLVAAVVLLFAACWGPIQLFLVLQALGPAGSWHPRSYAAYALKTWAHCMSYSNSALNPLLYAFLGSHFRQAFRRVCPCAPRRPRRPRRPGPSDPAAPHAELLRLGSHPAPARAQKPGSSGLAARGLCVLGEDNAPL

`CC(C)=CCC[C@](C)(O)[C@@H]1CC=C(C)CC1`: the Potency in test [1] was 54.5 µM (active). For the same molecule, the Potency entry in test [2], in test [3], in test [4], in test [5], in [6] and in test [7] was “inactive” in each case. In addition, the Potency entry in [8], in test [9], in [10], in test [11], in test [12] and in [13] was “inactive” each time. For the same molecule, the Potency result in test [14], in [15] and in test [16] was “inactive” throughout.
For `CCOc1ccc(N=Nc2ccc(/C=C/c3ccc(N=Nc4ccc(OCC)cc4)cc3S(=O)(=O)O)c(S(=O)(=O)O)c2)cc1`, the Potency result in test [1], in test [2], in test [3], in [4], in [5] and in test [6] was “inactive” each time. For the same molecule, the Potency entry in [7], in test [8], in test [17], in [10], in test [18] and in [11] was “inactive” each time. Moreover, the Potency result in [12], in test [13], in [19], in test [15] and in test [16] was “inactive” in each case.
As to `CO[Si](OC)(c1ccccc1)c1ccccc1`, the Potency entry in [1], in test [2], in test [3], in test [4], in test [5] and in test [6] was “inactive” in each case. Besides, the Potency result in [7], in [9], in test [17], in test [10], in test [18] and in test [11] was “inactive” in each case. Further, the Potency entry in test [12], in test [13], in test [20], in test [15] and in [16] was “inactive” in each case.
For the molecule `Oc1cc2c(cc1O)[C@H]1c3ccc(O)c(O)c3OC[C@@]1(O)C2`, the Potency entry in test [1], in test [2], in test [3], in [4], in [5] and in test [6] was “inactive” throughout. The Potency entry in test [7], in test [8], in [17], in test [10], in test [18] and in test [11] was “inactive” each time. Further, the Potency entry in [12] and in [13] was “inactive” in each case.
Consider `c1cc(CN2CCCCC2)cc(OCCCNc2nc3ccccc3s2)c1`, for which the Potency result in test [1], in [2], in test [3], in [4], in test [5] and in [6] was “inactive” each time. Further, the Potency entry in [7], in test [8], in test [9], in [18], in [12] and in [13] was “inactive” throughout. The Potency result in [15] was “inactive”. Besides, in test [11], the Potency was 5.79 µM (active).
`CCCCCCCCCCCCCCCCC(C(=O)O)C(O)(CC(=O)O)C(=O)O` (stereo not given): the Potency result in test [1], in [2], in test [3], in [4], in test [5] and in [6] was “inactive” throughout. The Potency result in test [7], in [8], in test [17], in test [11], in [12] and in test [13] was “inactive” each time. Further, the Potency entry in [20], in [19], in [14], in [15] and in [16] was “inactive” in each case. Also, the Potency in test [10] is 13 µM (active).
With `COc1cc2nc(N3CCN(C(=O)C4COc5ccccc5O4)CC3)nc(N)c2cc1OC` (stereo not given), the Potency entry in [1], in [2], in test [3], in test [4], in test [5] and in test [6] was “inactive” each time. The Potency entry in test [7], in [8], in test [9], in test [13] and in test [16] was “inactive” each time. Also, the Potency in test [19] was 26.6 µM (active).
For `CCc1cc(C(C)(C)C)c(O)c(C(C)(C)C)c1`, the Potency in test [1] was 34.7 µM (active). For the same molecule, the Potency entry in test [2], in [3], in [4], in test [5], in test [6] and in [7] was “inactive” in each case. The Potency result in test [9], in [10], in test [18], in test [11], in test [12] and in test [13] was “inactive” in each case. The Potency result in test [20], in [19], in test [14] and in [15] was “inactive” throughout.
